Compounds with a hit are over-represented: about 4.8% of the library has one in this group of screens.
ALR H2O2 inh = blocks human ALR sulfhydryl oxidase activity | P55789 | hit rate 3.8% among 290,000 | inhibition, % (concentration not given with the values) | purified ALR, DTT oxidation, H2O2 HRP-luminol luminescence;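 active = mean replicate inhibition above about 79%, with every replicate also reaching it, limit read from the data; inconclusive = only one of the two criteria met; inactive = mean below limit and not every replicate reaching it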
Target sequence (P55789 whole entry, looked up): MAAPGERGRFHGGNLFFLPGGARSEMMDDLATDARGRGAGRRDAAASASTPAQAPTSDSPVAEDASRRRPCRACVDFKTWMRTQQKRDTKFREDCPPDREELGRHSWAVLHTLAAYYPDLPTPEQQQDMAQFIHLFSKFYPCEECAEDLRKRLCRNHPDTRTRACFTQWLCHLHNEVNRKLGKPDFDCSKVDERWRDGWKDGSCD
HIF activator = HIF pathway transcriptional activation. U2OS HRE-luciferase reporter, luminescence; normalized: DMSO 0%, desferrioxamine 100%. activation, % at 7.5 µM (by protocol). hit rate 0.32% among 300,000. AID 1910;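 active = mean activation of at least 10% of the iron chelator positive control signal, with at least half of replicates also reaching 10%; inconclusive = mean and replicate majority disagree about reaching 10%; inactive = mean and most replicates under 10%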
AI-2 QS modul = Vibrio harveyi AI-2 quorum sensing modulation; Vibrio harveyi JMH597 AI-2 luminescence/OD600 ratio, 9 h; stronger effect = lower value; strain lacks LuxN and CqsS sensors; 0 = neutral-control median; activity change, % at 7.5 µM; hit rate 0.4% among 300,000; AID 2094; in the data active = activity change below about -75%, passing the limit was not always enough; inconclusive = no clear call, values can overlap the other calls;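 note: luminescence divided by OD600 gain over 9 h not by final OD600 alone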
SUMO Mot1 rescue = blocks SUMOylation pathway, rescuing yeast Mot1-301 growth; S. cerevisiae Mot1-301 growth rescue, ATP luminescence, 38.5C; percent above DMSO median, 100 means doubled; growth rescue, % at 18.8 µM; hit rate 1% among 320,000; AID 2716;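 active = every valid replicate shows activation above 250% relative to neutral control wells; inactive = the rest, any valid replicate at or below 250%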;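 note: OY570 slx delta 5 strain wells were the positive control but not used for scaling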
JMH597 growth rt = retest Vibrio harveyi JMH597 growth inhibition | shares compounds with AI-2 QS modul | OD600 absorbance, 9 h; lacks LuxN and CqsS sensors | growth inhibition, % at 7.5 µM | hit rate 1% among 750 | AID 2726;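 active = every replicate shows growth inhibition above 50%; inconclusive = at least half, but not all, replicates pass that cutoff; inactive = fewer than half of replicates pass it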
BB721 const-QS lum = retest counter-screen: BB721 constitutive quorum sensing luminescence decrease | shares compounds with AI-2 QS modul | Vibrio harveyi BB721 luminescence, 9 h | inhibition, % at 7.5 µM | hit rate 95% among 750;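 active = inhibition above about 80% in every replicate, not just on average, limit read from the data; inconclusive = at least half of replicates past the limit, but not all; inactive = fewer than half of replicates past the limit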
BB721 growth rt = retest Vibrio harveyi BB721 growth inhibition; shares compounds with AI-2 QS modul; OD600 absorbance, 9 h; growth inhibition, % at 7.5 µM; hit rate 3% among 750; AID 2728;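 active = every replicate shows growth inhibition above 50%; inconclusive = at least half but not all replicates above 50% inhibition; inactive = under half of replicates above 50% inhibition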
AI-2 QS JMH597 = Vibrio harveyi AI-2 signaling luminescence modulation – JMH597 strain, confirmation. shares compounds with AI-2 QS modul. Vibrio harveyi JMH597 AI-2 quorum sensing luminescence, 9 h; luxN and CqsS knockout, AI-2 only. inhibition, % at 7.5 µM. hit rate 97% among 750. AID 2736;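 active = every replicate shows more than 75% inhibition of signal versus neutral control wells; inconclusive = half to three quarters of replicates exceed 75% inhibition; inactive = fewer than half of replicates exceed 75% inhibition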
The depositor's hits bear a star; ? = inconclusive; · = no result shown.

SMILES	ALR H2O2 inh	HIF activator	AI-2 QS modul	SUMO Mot1 rescue	JMH597 growth rt	BB721 const-QS lum	BB721 growth rt	AI-2 QS JMH597
CCc1ccc(CCC(=O)Nc2ccc(C)c(C)c2)o1	11	1	-87*	27	4	93*	-28	96*
CC(C)C(=O)OCc1cn(-c2ccc(Cl)c(Cl)c2)nn1	1	0	-82*	13	2	95*	-11	96*
CCOc1cc(Br)cc(/C=N/NC(=O)c2cccnc2)c1O	74	9	·	175	·	·	·	·
CCc1ccc(Nc2ncc3c(n2)CC(C)(C)CC3=O)cc1	·	2	-2	-14	·	·	·	·
C/C(CC(=O)Nc1cc(C)ccn1)=N\NC(=O)c1cccc(C)c1O	26	5	8	1	·	·	·	·
COc1ccc(CCC(=O)N2CCCc3ccccc32)cc1	-1	1	·	-2	·	·	·	·
COc1ccc(C)cc1NC(=O)CCCN1C(=O)CN(C)C1=O	·	·	·	-16	·	·	·	·
O=S(=O)(c1cccc(Cn2nnc(-c3ccccc3)n2)c1)N1CCOCC1	-4	·	·	14	·	·	·	·
COc1ccc(-c2c3c(cc(C)[n+]2[O-])oc2ccc(OC)cc23)cc1	45	0	30	-10	·	·	·	·
O=c1c(O[C@@H]2O[C@H](CO)[C@@H](O)[C@H](O)[C@H]2O)c(-c2ccc(O)cc2)oc2cc(O)cc(O)c12	94*	·	·	-9	·	·	·	·
CC1(c2ccccc2)NC(=O)N(CC(=O)NCCC2=CCCCC2)C1=O (configuration not stated)	1	-1	-90*	·	4	91*	-1	95*
CCCOC1CCCN(C(=O)c2cc(COc3ccc(F)c(F)c3)on2)C1 (configuration not stated)	2	4	28	260	·	·	·	·
COc1ccc(CN=CC2=C(O)CC(C)(C)CC2=O)cc1	-6	1	-80*	103	23	88*	13	92*
COc1ccc(CN2C(=O)c3ccccc3C2=O)cc1C(=O)N(C)CC(=O)Nc1ccc(F)cc1	3	·	·	0	·	·	·	·
CCOc1cc(CNc2ccc3c(c2)CCC3)ccc1O	-11	2	10	-5	·	·	·	·
CC1Cc2nc(SCC(=O)N3CCN(c4ccccc4)CC3)n(C)c(=O)c2S1 (configuration not stated)	98*	0	20	15	·	·	·	·
COC(=O)CSc1nnc(COc2cccc3ccccc23)o1	-12	1	-83*	22	-3	92*	-18	93*
CC(=O)c1cccc(NC(=O)CN2C(=O)c3ccccc3C2=O)c1	·	0	-96*	8	4	99*	1	100*
Cc1nc(-c2ccccc2)cs1	-4	0	28	7	·	·	·	·
CSc1nnc(-c2ccccc2)o1	-13	0	?	-5	-1	10	8	8
CC(C)NC(=NCc1ccc(Cl)cc1Cl)Nc1ccccc1	-2	1	8	6	·	·	·	·
c1ccc2c(c1)CCc1ccccc1C2=C1CCNCC1	-5	0	25	16	·	·	·	·
Cc1cc(NC(=O)CN2C(=O)c3ccccc3C2=O)no1	1	0	?	-3	-2	84*	-5	87*
O=C(NCc1ccc(Cl)cc1)C(=O)c1c[nH]c2ccccc12	-2	0	-89*	-7	-18	97*	-31	98*
COc1ccc(-c2nc(/C=C3\C(C)=Nc4ccccc43)c(O)o2)cc1	-7	2	23	12	·	·	·	·
Cc1ccc(OCCC(=O)Nc2ccc(F)c(Cl)c2)cc1	0	0	-78*	15	-3	68	6	?
c1ccc(OCc2nnc(-c3ccccc3)o2)cc1	-3	2	-88*	·	14	97*	27	97*
CC(C)c1ccc(/C=N/NC(=O)C2CCCC2)cc1	-6	3	?	26	-1	91*	4	92*
